Laboratory results: PubChem BioAssay (NCI)
Compounds without any hit were thinned out: in the full panel of roughly 83,000, 20% have a hit.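 The test compound was applied at a single concentration to cells in 96-well plates for 48 hours, and percent growth was recorded.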 Unmarked numbers belong to inactive results. The source made the active and inactive calls. The calls were made as follows: active = growth percent below 10; inactive = the rest.

Test system: MDA-MB-468 breast
Experiment: NCI-60 one-dose screen, 48 h (100 = growth as untreated, 0 = no growth, -100 = all killed)
Details: 10 µM unless noted

| SMILES | growth |
| --- | --- |
| Cn1nc(C(C)(C)C)cc1NC(=O)Cc1ccc(/C=C2\C(=O)Nc3ccccc32)cc1 | 20% |
| Cc1c(Cn2c(C)nc3c(C(=O)O)cc(N4CCOCC4)cc32)cccc1C(F)(F)F | 104% |
| CN1C(=O)C2(Nc3cc(Cl)ccc3S2)c2cc(Cl)ccc21 (stereo not given) | 106% |
| COc1cc(C2CC(=O)Nc3c2cc(Br)c2ccccc32)cc(Br)c1OC (stereo not given) | 3.67% (active) |
| C#CCOc1ccc2ncnc(Nc3cccc(NC(=O)CCl)c3)c2c1 | 68.5% |
| CCc1nn(Cc2ccccc2)c2nc(C)c(CCc3ccccc3)c(Cl)c12 | 88.3% |
| O=C(Nc1ccc(F)c(F)c1)c1cc(-c2ccc(F)cc2F)ccc1O | -8.51% (active) |
| C/C(Cc1ccc(Cl)cc1)=C(\c1ccc(O)cc1)c1ccc(Cl)cc1 | 101% |
| COc1ccc(C(=O)/C=C/c2ccc(Oc3nc(NCCO)nc(N4CCOCC4)n3)c(OC)c2)cc1 | 63.4% |
| COc1ccc(C(=O)C(=O)c2ccccc2)cc1 | 101% |
